The results in this text go back to PubChem BioAssay AID602144 (Vanderbilt Specialized Chemistry Center, 2011).

Each structure is given as a SMILES string. “And” between values parts separate entries of the source, which are not always exact repeats. Equal entries are not always repeated. The source made the active and inactive calls. No stated cut-off is given here; in the data, active means remaining activity below about 50%; inactive means the rest.

Chain of Phospholipase D1 (Homo sapiens) (Q13393 whole entry, looked up): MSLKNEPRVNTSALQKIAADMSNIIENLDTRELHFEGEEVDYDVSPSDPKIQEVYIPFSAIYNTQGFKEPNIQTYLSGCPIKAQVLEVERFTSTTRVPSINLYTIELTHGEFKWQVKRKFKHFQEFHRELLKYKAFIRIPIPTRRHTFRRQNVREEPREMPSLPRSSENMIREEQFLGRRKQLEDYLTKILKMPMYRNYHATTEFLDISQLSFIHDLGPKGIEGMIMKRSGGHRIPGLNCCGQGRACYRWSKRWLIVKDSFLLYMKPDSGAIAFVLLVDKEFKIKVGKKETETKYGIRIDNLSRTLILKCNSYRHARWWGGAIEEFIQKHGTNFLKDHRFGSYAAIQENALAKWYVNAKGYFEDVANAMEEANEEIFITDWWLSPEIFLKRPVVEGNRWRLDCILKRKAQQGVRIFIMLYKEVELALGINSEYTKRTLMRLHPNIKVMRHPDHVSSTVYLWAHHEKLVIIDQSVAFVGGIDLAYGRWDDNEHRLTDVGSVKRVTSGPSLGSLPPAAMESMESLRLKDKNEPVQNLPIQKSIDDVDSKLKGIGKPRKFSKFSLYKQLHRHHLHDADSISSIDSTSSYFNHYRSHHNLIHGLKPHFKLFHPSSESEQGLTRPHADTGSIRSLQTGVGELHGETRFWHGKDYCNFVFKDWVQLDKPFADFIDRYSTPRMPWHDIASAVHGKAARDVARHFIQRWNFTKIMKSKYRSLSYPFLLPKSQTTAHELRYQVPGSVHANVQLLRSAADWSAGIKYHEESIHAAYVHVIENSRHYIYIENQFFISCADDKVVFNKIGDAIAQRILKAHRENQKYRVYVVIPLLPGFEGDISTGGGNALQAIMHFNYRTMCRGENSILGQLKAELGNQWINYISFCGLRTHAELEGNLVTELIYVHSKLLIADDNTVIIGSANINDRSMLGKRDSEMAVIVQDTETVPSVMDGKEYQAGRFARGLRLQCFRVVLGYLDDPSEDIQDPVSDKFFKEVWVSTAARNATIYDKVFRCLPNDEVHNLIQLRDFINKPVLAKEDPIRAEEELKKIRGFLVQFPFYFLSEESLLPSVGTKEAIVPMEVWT
Chain of Phospholipase D1 (Homo sapiens) (Q13393 whole entry, looked up): as above

The assay has as its target Phospholipase D1 (Homo sapiens) (UniProt Q13393). Description: PLD1 inhibitors in cells, Calu-1 cells, single concentration (AID 602144).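 Further: tested at 200 nM.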 To be noted: cellular PLD1 activity, stronger effect = lower value.
As a reminder, the remaining activity is the signal under treatment as a percentage of the control signal. As for `Nc1ccc(C(=O)NCCN2CCC3(CC2)C(=O)NCN3c2ccccc2)cc1OC(F)(F)F`, the remaining activity is 91.5% (inactive).

With `O=C(NCCN1CCC2(CC1)C(=O)NCN2c1ccc(Br)cc1)c1ccc2ccccc2c1`, the remaining activity is 92.7% (inactive).

`O=C(c1cnc2ccccc2c1)N1CCC[C@@H]1CN1CCC2(CC1)C(=O)NCN2c1ccccc1`: the remaining activity was 107% (inactive).

Consider `O=C(NCCN1CCC2(CC1)C(=O)NCN2c1ccc(F)cc1)c1ccc2ccccc2c1`, for which the remaining activity was 75.2% (inactive).

On to `O=C(NCCN1CCC2(CC1)C(=O)NCN2c1ccc(Cl)cc1)c1ccc(Cl)cc1`, for which the remaining activity was 103% (inactive).

As for `Nc1cccc(Cl)c1C(=O)NCCN1CCC2(CC1)C(=O)NCN2c1ccccc1`, the remaining activity was 92.9% (inactive).

On to `O=C(NCCN1CCC2(CC1)C(=O)Oc1ccccc12)c1cnc2ccccc2c1`, for which the remaining activity is 105% (inactive).

For the compound `Cc1ccccc1C(=O)N(CCN1CCC2(CC1)C(=O)NCN2c1cccc(F)c1)C(=O)c1ccccc1C`, the remaining activity is 105% (inactive).

Consider `C[C@@H](CN1CCC2(CC1)C(=O)NCN2c1ccccc1)NC(=O)c1ccc(F)c(F)c1`, for which the remaining activity is 34.3% (active).

Take `O=C(NCCN1CCC2(CC1)C(=O)NCN2c1ccccc1)C1CCc2ccccc2C1` (stereo not drawn): the remaining activity is 103% (inactive) and 104% (inactive).

With `O=C(NCCN1CCC2(CC1)C(=O)NCN2c1ccccc1)c1cscn1`, the remaining activity was 92.4% (inactive).

Regarding `CCOC(=O)CCN1CCC2(CC1)C(=O)NCN2c1ccccc1`, the remaining activity was 83.2% (inactive).

Turning to `COc1cc(C(=O)NCCN2CCC3(CC2)C(=O)NCN3c2ccccc2)ccc1N`, the remaining activity was 103% (inactive).

For the compound `O=C(NCCN1CCC2(CC1)C(=O)NCN2c1ccc(F)cc1)c1cc2cc(F)ccc2[nH]1`, the remaining activity was 48.1% (active).

`O=C(c1ccc(F)c(F)c1)N1CCCC1CN1CCC(n2c(=O)[nH]c3ccccc32)CC1` (stereo not drawn): the remaining activity was 85.3% (inactive) and 91.1% (inactive).

Regarding `C[C@H](N)CN1CCC2(CC1)C(=O)NCN2c1ccccc1` (tested in a mixture with another compound), the remaining activity was 96.4% (inactive).

As for `O=C(NCCN1CCC2(CC1)C(=O)NCN2c1ccc(F)c(F)c1)c1ccc(F)cc1`, the remaining activity was 101% (inactive).

Take `C[C@@H](CN1CCC2(CC1)C(=O)N(Cc1ccccc1)c1ccccc12)NC(=O)c1ccc2ccccc2c1`: the remaining activity is 90.4% (inactive).

Regarding `O=C(NCCN1CCC2(CC1)C(=O)NCN2c1ccccc1)c1cc(=O)c2cc(Br)ccc2o1`, the remaining activity is 110% (inactive).

Turning to `CC(C)[C@@H](CN1CCC2(CC1)C(=O)NCN2c1ccccc1)NC(=O)c1cnc2ccccc2c1`, the remaining activity was 18.3% (active).

As to `O=C(NCCN1CCC2(CC1)C(=O)NCN2c1ccc(Cl)cc1)c1cc2ccccc2[nH]1`, the remaining activity was 61.5% (inactive).

Regarding `O=C(NCCN1CCC2(CC1)C(=O)NCN2c1ccc(F)c(F)c1)c1ccc2ccccc2c1`, the remaining activity was 84.3% (inactive).

In the case of `O=C(c1cnc2ccccc2c1)N1CC(N2CCC(n3c(=O)[nH]c4cc(Br)ccc43)CC2)C1`, the remaining activity is 81.6% (inactive).
